Source: PubChem (Sanford-Burnham Center for Chemical Genomics)
CYP2C19 inh: inhibitors of human CYP2C19; P33261; AID 778; CYP2C19 Supersomes, luciferin-H EGE luminescence, 30 min; inhibition, % at 5 µM; hit rate 21% among 96,000;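 active means CYP2C19 inhibition above a set limit at 5 µM in the primary screen, cut at about 50% in these data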;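 further: plate controls were negative control wells for no effect and 2.5 mM tranylcypromine positive control for full effect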
CD11b adhes inh: blocks human CD11b/CD18 adhesion to fibrinogen | K562 CD11b/CD18 adhesion to fibrinogen, ATPlite luminescence; Mn2+ added to activate the integrin | inhibition, % at 10 µM | P05107+P11215 | hit rate 0.54% among 93,000;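 active means primary inhibition of 50% or more at 10 µM, then 40% or more on retest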
Target sequence (P05107 whole entry, looked up, other chains not shown): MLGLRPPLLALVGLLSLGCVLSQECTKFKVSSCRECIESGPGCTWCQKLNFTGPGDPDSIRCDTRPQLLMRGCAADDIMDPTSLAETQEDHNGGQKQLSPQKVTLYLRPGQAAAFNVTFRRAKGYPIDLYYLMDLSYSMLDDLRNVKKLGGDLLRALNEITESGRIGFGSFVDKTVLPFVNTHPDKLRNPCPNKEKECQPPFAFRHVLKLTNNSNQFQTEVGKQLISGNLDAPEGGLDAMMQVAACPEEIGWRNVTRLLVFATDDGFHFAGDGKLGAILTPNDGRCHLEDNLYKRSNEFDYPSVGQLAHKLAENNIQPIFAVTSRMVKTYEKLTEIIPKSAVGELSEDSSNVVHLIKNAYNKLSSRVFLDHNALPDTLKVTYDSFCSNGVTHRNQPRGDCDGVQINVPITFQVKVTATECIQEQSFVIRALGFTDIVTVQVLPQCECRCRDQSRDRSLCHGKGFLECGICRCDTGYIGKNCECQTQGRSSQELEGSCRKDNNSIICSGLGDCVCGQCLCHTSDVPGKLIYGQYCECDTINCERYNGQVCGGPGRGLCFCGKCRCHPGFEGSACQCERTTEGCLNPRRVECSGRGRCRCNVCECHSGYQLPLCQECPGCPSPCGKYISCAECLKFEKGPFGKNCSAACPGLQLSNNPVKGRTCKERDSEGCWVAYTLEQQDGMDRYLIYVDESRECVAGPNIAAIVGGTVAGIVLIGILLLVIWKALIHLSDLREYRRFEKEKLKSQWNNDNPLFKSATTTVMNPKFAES
CYP2C9 inhib: inhibitors of human CYP2C9. P11712. inhibition, % at 5 µM. AID 777. CYP2C9 Supersomes, luciferin-H conversion, luminescence. hit rate 20% among 96,000;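 active means blocking of liver enzyme CYP2C9 beyond about 50% at 5 µM, limit read from the data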
CYP2C9 activ: CYP2C9 (human) activation | AID 1024 | P11712 | activation factor at 5 µM | hit rate 1.4% among 96,000 | recombinant CYP2C9, luciferin-H conversion, luminescence; hits give high values; factor 1 = untreated enzyme, 0 = blocked;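 active means activation factor of 2 or more for CYP2C9 at a 5 µM dose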;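 further: 0 = sulfaphenazole-blocked wells and 1 = vehicle-only wells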
CYP2C19 act: cytochrome P450 2C19 (human) activation; P33261; recombinant CYP2C19, luciferin-H EGE luminescence; hits give high values; 0 = fully inhibited enzyme, 1 = untreated enzyme; 96,000 tested, under 10 active; activation factor at 5 µM;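 active means activation factor of at least 2 at 5 µM in the primary screen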;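 further: 0 = wells with 2.5 mM tranylcypromine and 1 = vehicle-only wells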
Mac1 fbg enh: enhancers of human CD11b/CD18 binding to fibrinogen | P05107+P11215 | K562 CD11b/CD18 adhesion to fibrinogen, ATPlite luminescence | activation, % at 10 µM | hit rate 0.07% among 93,000 | AID 1499;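 active means 10 µM primary screen giving 50% or more activity, confirmed by 40% or more on retest at that dose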
* = called active by the depositor; x = no result given. Only some compounds are listed: those with a hit (about 28% of all), similar ones and a draw of the others.

SMILES	CYP2C19 inh	CD11b adhes inh	CYP2C9 inhib	CYP2C9 activ	CYP2C19 act	Mac1 fbg enh
Cc1cccc(NS(=O)(=O)c2cc(C(=O)OC(C)C(=O)NCc3ccc4c(c3)OCO4)ccc2C)c1 (stereo not drawn)	x	-8	x	x	x	-2
O=C(Cn1cnc2ccccc21)OCC(=O)N1CCCc2ccccc21	14	-15	11	0.9	0.9	-4
CCOc1ccc(C(=O)N2CCCN(C(=O)c3ccc(OCC)cc3)CC2)cc1	30	-27	61*	0.4	0.7	-3
Cc1ccc(N2C(=O)CC(Cn3nc(C)cc3C)C2=O)cc1 (stereo not drawn)	2	-12	1	1	1	-1
CCCCN(CCCC)CCNC(=O)CNC(=O)c1cccs1	8	-17	18	0.8	0.9	-2
Cc1ccc(S(=O)(=O)N(CCC#N)CCN2CCCC2)cc1	13	-7	8	0.9	0.9	-5
CCNC(=O)c1ccccc1-c1nc(-c2ccccc2Cl)no1	15	-5	76*	0.2	0.8	0
Cc1ccc(NC(=O)c2ccc3ccccc3n2)nc1	16	-2	29	0.7	0.8	-2
N#Cc1ccc(CSc2nnc(Cc3cccs3)n2Cc2ccco2)cc1	93*	-3	66*	0.3	0.1	4
CCN(CC)CCCN1CC(O)=C(c2nc3ccccc3s2)C1=N	-8	-3	-12	1.1	1.1	1
COc1ccc(N(Cc2ccccc2)C(=O)c2ccccc2[N+](=O)[O-])cc1	61*	18	19	0.8	0.4	-1
Cc1c(NC(=O)c2ccccc2F)c(=O)n(-c2ccccc2)n1C	2	5	-2	1	1	1
COc1ccc(-c2csc(NC(=O)CCn3cnc4ccccc4c3=O)n2)cc1OC	85*	x	66*	0.3	0.1	x
CCOC(=O)CC(=O)CSc1ccc2nnc(-c3ccc(C)cc3)n2n1	14	-22	55*	0.5	0.9	-1
COC(=O)C1=C(C)N(C)C(C)=C(C(=O)OC)C1c1ccccn1	27	4	82*	0.2	0.7	4
Cc1ccc(S(=O)(=O)NC(CC(=O)O)c2ccccc2)cc1 (stereo not drawn)	-9	13	10	0.9	1.1	-4
CCOC(=O)n1c(SCC(N)=O)nc2ccccc21	-1	x	-14	1.1	1	x
CCCCCCC1CCC(c2nc(-c3ccncc3)no2)CC1 (stereo not drawn)	89*	1	63*	0.4	0.1	1
Cc1nnc(SCC(=O)N2CCN(Cc3ccccc3)CC2)s1	89*	-3	19	0.8	0.1	-3
S=c1[nH]nc(COc2ccccc2)n1/N=C/C(Cl)=C/c1ccccc1	14	x	39	0.6	0.9	x
O=C(Nc1nc(-c2cccs2)c(-c2cccs2)s1)C1CCCC1	x	34	x	x	x	9
CC1(C)N=C(/C=N/O)CN1O	-14	-2	-14	1.1	1.1	0
Cc1ccc(N2CSC3=C(C#N)C(c4cccs4)CC(=O)N3C2)cc1 (stereo not drawn)	37	-7	86*	0.1	0.6	-3
CC(C)(C)c1cc(C(=O)NCc2ccco2)ccn1	-5	-5	-12	1.1	1	-4
CCOC(=O)c1sc2nccc(N(C)C)c2c1N=CNOCc1ccccc1	61*	-22	72*	0.3	0.4	13
SMILES	CYP2C19 inh	CD11b adhes inh	CYP2C9 inhib	CYP2C9 activ	CYP2C19 act	Mac1 fbg enh
O=C(C1CCCN(S(=O)(=O)c2cnc[nH]2)C1)N1CCN(Cc2ccccc2)CC1 (stereo not drawn)	1	-8	4	1	1	-3
CC(C)OCCCNC(=O)c1sc(=S)n(C)c1N	57*	-16	67*	0.3	0.4	-1
COC(=O)c1nnn(CC(=O)Nc2cccc(Cl)c2C)c1C(=O)OC	90*	-40	45	0.6	0.1	-3
Cc1nn(C(C)(C)C)c(OC(=O)C2CCCC2)c1S(=O)(=O)c1ccccc1	-4	x	49	0.5	1	x
CCn1ncc(Br)c1C(=O)Nc1nccs1	28	-14	33	0.7	0.7	-1
Cc1ccc(CNC(=O)c2nc3nc(C)cc(C)n3n2)cc1	-18	3	-14	1.1	1.2	-1
Cc1cccc(-n2cnc3cc([N+](=O)[O-])ccc32)c1	x	3	x	x	x	2
CCOC(=O)N1CCC(N2C(=O)c3ccccc3C2Nc2cc(Cl)c(OC)cc2OC)CC1 (stereo not drawn)	30	3	60*	0.4	0.7	-2
Cc1ccc(N(C(=O)Cn2nnc(-c3ccc(C)o3)n2)C(C(=O)NC2CCCC2)c2ccco2)cc1 (stereo not drawn)	11	5	27	0.7	0.9	3
Cc1ccc(S(=O)(=O)C2(C(=O)NCc3ccc4c(c3)OCO4)CC2)cc1	69*	-24	64*	0.4	0.3	4
COc1ccc(S(=O)(=O)N(C)CC(=O)NCc2cccnc2)cc1C	80*	-22	-84	1.8	0.2	1
CN(Cc1ccccc1)Cc1nc2c(c(=O)n(C)c(=O)n2C)n1Cc1ccccc1Cl	26	-12	81*	0.2	0.7	-2
COc1ccc(CNn2c(-c3cccc(C)c3)nc3ccccc3c2=O)cc1OC	81*	6	22	0.8	0.2	-4
O=C(CCN1C(=O)COc2ccccc21)NCc1ccco1	94*	26	8	0.9	0.1	-5
CN(CCCNS(=O)(=O)c1cccc2cccnc12)Cc1ccccc1	37	21	-147	2.5*	0.6	4
Clc1ccc(CSc2nnc(-c3sccc3-n3cccc3)o2)cc1	34	x	46	0.5	0.7	x
COCC(C)n1c(C)cc(C(=O)CN2C(=O)NC(Cc3c[nH]c4ccccc34)C2=O)c1C (stereo not drawn)	41	10	46	0.5	0.6	-1
COc1cccc(CNC(=O)CCn2c(=O)oc3ccccc32)c1	58*	-18	-21	1.2	0.4	-3
CCOc1ccc(N(C(C)C(=O)N/N=C(\C)c2cccc(NC(=O)c3ccccc3)c2)S(C)(=O)=O)cc1 (stereo not drawn)	76*	x	69*	0.3	0.2	x
CCOC(=O)C1CCN(C(=O)CCc2c(C)nc3cc(-c4ccccc4)nn3c2C)CC1	32	-3	36	0.6	0.7	-2
CCOC(=O)C1CN(C(C)(C)C)C(=O)C1=O (stereo not drawn)	x	-1	x	x	x	0
CC(C)n1c(=S)[nH]c2c1c(=O)[nH]c(=O)n2C	4	13	9	0.9	1	16
CS(=O)c1ccccc1COC(=O)Nc1cccc(Cl)c1 (stereo not drawn)	40	x	-21	1.2	0.6	x
CCOCCCn1c(C)nc2c(c1=O)c1nc3ccccc3nc1n2CCC1=CCCCC1	73*	-3	80*	0.2	0.3	-4
CCCn1nc(C(=O)Nc2cccc(C(=O)OC)c2)c2ccccc2c1=O	63*	1	79*	0.2	0.4	-2
COC(=O)c1sc(S(=O)(=O)Nc2ccc(Br)cc2)c(C(=O)OC)c1C	x	91*	x	x	x	-7
CCN=C1SC(CC(=O)NCCc2ccc(OC)cc2)C(=O)N1CC (stereo not drawn)	48	10	51*	0.5	0.5	0
